The source made the active and inactive calls.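 How the source made its calls, unless noted: active means inhibition of the reporter signal at or above 50%; inactive means inhibition below 50%.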

By inhibition is commonly meant the drop in the measured response relative to a control, in per cent.

Assay [1] in a line: inhibitors of TNFa-induced NFkB p65 translocation, primary screen, imaging, HUVEC, MLSMR starter and 10KST1 sets (AID 438;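 active means inhibition above 20% together with a positive visual image hit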;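 further: compound added about 3h40 before a 20 min TNFalpha stimulation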;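 on inhibition: signal is the nuclear over cytoplasmic p65 intensity ratio per well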). The following applies: HUVEC TNFa-induced p65 nuclear translocation; cell count: measured here: nuclei count (cytotoxicity indicator), at 2.08 µM; inhibition: at 2 µM, stronger effect = higher value, 0% TNFa-plus-vehicle, 100% no-TNFa wells.
Assay [2] can be described thus: inhibitors of mutant huntingtin aggregation, primary screen, imaging, exon1htt(103Q)mCFP cells, high-content imaging (AID 483;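 active means visual image review flags a hit and inhibition of aggregation exceeds 20%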;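 further: compound exposure lasted 3 days before fixation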;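 on nuclei count: percent of the per-plate median nuclei count of sample wells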). The following applies: exon1htt(103Q)mCFP cell line, aggregate imaging, at 2 µM; inhibition of aggregation: stronger effect = higher value; nuclei count: measured here: cell count, toxicity.
Assay [3] in a line: inhibitors of E-selectin induction by TNFa, primary screen, imaging, HUVEC, immunofluorescence, MLSMR starter and 10KST1 sets (AID 487;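 active means visually confirmed hit in the image check and inhibition above 20%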;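 on inhibition: signal is fraction of cell area covered by stained E-selectin grains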;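 on nuclei count: 100% = median nuclei count of all wells on the same plate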). To be noted: HUVEC TNFalpha-induced E-selectin immunofluorescence imaging, at 2 µM; inhibition: stronger effect = higher value; nuclei count: measured here: cell number, toxicity.
Assay [4] has as its target Voltage-gated potassium channel subunit beta-2 (Rattus norvegicus) (UniProt P62483). Kind of assay: KvBeta enzyme negative modulators, primary screen, biochemical, NADPH fluorescence (AID 622;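 active means fluorescence slope higher than the sample average by over 3 SD, cut at about -0.22 in these data, passing the limit was not always enough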;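 further: slope of raw intensity against log time taken from 70 to 1610 s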). To be noted: recombinant KvBeta, 4-cyanobenzaldehyde reduction, at 10 µM, stronger effect = higher value.
The target is the same in assay [5]. Kind of assay: KvBeta positive modulators, primary screen, biochemical, NADPH fluorescence (AID 623;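 active means NADPH fluorescence slope more negative than the mean of all samples by about 3 SD, 99.7% confidence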;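 further: fluorescence intensity change per second fitted from 20 to 320 s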). The following applies: Recombinant KvBeta, NADPH fluorescence decrease slope, 10 min; at 10 µM; stronger effect = lower value.
In assay [6] the target is Alpha-2C adrenergic receptor (Homo sapiens) (UniProt P18825). Kind of assay: modulators of alpha2C/GIRK thallium flux, primary screen, cell-based, HEK293 alpha2C/GIRK1/2 (AID 624;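 active means fluorescence slope after compound addition differing from the mean of all screened samples at 99.7% confidence, in either direction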;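 further: slope of fluorescence ratio to pre-addition baseline per second over 15 to 24 s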). The following applies: thallium flux BTC fluorescence, at 10 µM, actives lie on both sides.
Assay [7] can be described thus: inhibitors of Sendai virus-induced IRF3 signaling, primary screen, TLR/RLR signaling modifier project, cell-based, Sendai virus stimulus, luciferase, 10K MLSCN set (AID 602276;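 active means inhibition at or above 50% at 10 µM; inactive means inhibition below 50%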;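 further: firefly luciferase from ISG56 promoter only with Renilla not read in this screen; 0% = Sendai virus plus DMSO and 100% = medium plus DMSO without virus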). The following applies: HEK293 RL24 IRF3 luciferase reporter, at 10 µM, stronger effect = higher value. For orientation: Reporter assays use an easily measured gene product as a stand-in for the process of interest.

Assay [8] can be described thus: inhibitors of poly I:C-induced TLR3 signaling, primary screen, cell-based, poly I:C stimulus, luciferase, 10K MLSCN set (AID 602277). To be noted: HEK293-TLR3 RL24 IRF3 luciferase reporter, at 10 µM, stronger effect = higher value.

Voltage-gated potassium channel subunit beta-2 (Rattus norvegicus), sequence (P62483 whole entry, looked up): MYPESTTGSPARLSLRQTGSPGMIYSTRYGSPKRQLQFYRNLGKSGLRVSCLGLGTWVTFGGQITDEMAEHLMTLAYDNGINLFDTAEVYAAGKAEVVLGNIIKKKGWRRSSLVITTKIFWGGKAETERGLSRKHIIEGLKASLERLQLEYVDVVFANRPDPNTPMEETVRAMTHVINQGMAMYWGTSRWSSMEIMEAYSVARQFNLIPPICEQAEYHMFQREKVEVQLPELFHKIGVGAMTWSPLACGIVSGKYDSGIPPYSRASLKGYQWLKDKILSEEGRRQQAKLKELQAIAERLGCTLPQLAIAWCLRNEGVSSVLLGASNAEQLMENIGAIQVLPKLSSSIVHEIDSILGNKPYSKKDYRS
Alpha-2C adrenergic receptor (Homo sapiens), sequence (P18825 whole entry, looked up): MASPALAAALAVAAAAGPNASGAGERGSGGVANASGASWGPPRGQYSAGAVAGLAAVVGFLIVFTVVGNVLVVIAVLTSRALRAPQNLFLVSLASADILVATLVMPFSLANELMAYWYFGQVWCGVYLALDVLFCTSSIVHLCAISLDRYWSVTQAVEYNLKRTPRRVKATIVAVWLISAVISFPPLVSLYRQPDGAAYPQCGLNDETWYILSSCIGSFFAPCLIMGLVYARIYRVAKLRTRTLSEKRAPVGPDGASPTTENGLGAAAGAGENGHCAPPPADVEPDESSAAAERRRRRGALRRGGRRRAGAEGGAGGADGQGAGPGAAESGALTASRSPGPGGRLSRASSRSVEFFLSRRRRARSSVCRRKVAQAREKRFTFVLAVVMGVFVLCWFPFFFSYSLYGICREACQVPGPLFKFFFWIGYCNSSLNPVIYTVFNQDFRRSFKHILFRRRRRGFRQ

As to `CCOc1ccc(C(=O)N2CCN(c3ccccc3)CC2)cc1OCC`, the cell count in assay [1] stood at 196. Besides, the inhibition in assay [1] was -16.9% (inactive); in assay [3], -17.5% (inactive); in assay [7] it was 16% (inactive); in assay [8], 9.44% (inactive). Moreover, the inhibition of aggregation in assay [2] was 20.3% (inactive). Also, the nuclei count came to 97.1% in assay [2] and 100% in assay [3]. For the same molecule, the fluorescence slope in assay [4] is -0.561 (inactive). Further, the NADPH fluorescence slope in assay [5] is 9.3e-05 (inactive). The slope in assay [6] is 0.00618 (inactive).

As for `O=C(c1ccco1)N1CCN(CCCCN2C(=O)c3ccccc3C2=O)CC1`, the cell count in assay [1] is 265. The inhibition in assay [1] is 26.7% (inactive); in assay [3], 5.7% (inactive); in assay [7], 15.1% (inactive); in assay [8] it was 36.3% (inactive). Moreover, in assay [2], the inhibition of aggregation is 16% (inactive). Moreover, the results for the nuclei count in assay [2] and in assay [3] were 89.1% and 95.4%, respectively. For the same molecule, the fluorescence slope in assay [4] is -0.593 (inactive). Moreover, the NADPH fluorescence slope in assay [5] was 4.7e-06 (inactive). In addition, the slope in assay [6] was 0.00572 (inactive).

For `CCOCCCNC(=O)CC1Oc2ccc(C)cc2NC1=O` (centres undefined), in assay [1], the cell count is 595. Besides, the inhibition in assay [1] is -6.2% (inactive); in assay [3], -6.5% (inactive); in assay [7] it was 5.01% (inactive); in assay [8], 19.8% (inactive). Also, the inhibition of aggregation in assay [2] was 8.5% (inactive). In addition, the nuclei count in assay [2] was 107%; in assay [3], 121%. Also, in assay [4], the fluorescence slope is -0.525 (inactive). Moreover, the NADPH fluorescence slope in assay [5] is -3.6e-05 (inactive). In addition, in assay [6], the slope is 0.00596 (inactive).

As for `O=c1c(-c2ccc(Br)cc2)coc2c(CN3CCOCC3)c(O)ccc12`, in assay [1], the cell count is 557. The inhibition in assay [1] is -2.4% (inactive); in assay [3], -9.2% (inactive); in assay [7], 2.64% (inactive); in assay [8] it was -17.1% (inactive). Further, the inhibition of aggregation in assay [2] was -1.6% (inactive). The nuclei count in assay [2] was 102%; in assay [3], 118%. The fluorescence slope in assay [4] is -0.0321 (active). Also, in assay [5], the NADPH fluorescence slope is 3.3e-05 (inactive). Besides, in assay [6], the slope is 0.00611 (inactive).

`Cc1cc(C(=O)Nc2cccnc2)no1`: the cell count in assay [1] came out at 543. Also, the inhibition in assay [1] is -10.1% (inactive); in assay [3] it was -133% (inactive); in assay [7], -17% (inactive); in assay [8], -20.9% (inactive). Moreover, the inhibition of aggregation in assay [2] is -9.5% (inactive). In addition, the nuclei count worked out at 116% in assay [2] and 112% in assay [3]. Moreover, the fluorescence slope in assay [4] was -0.35 (inactive). The NADPH fluorescence slope in assay [5] is -5.2e-05 (inactive). Further, the slope in assay [6] is 0.0058 (inactive).

On to `O=C(COc1ccccc1)N1CCN(C(=O)c2cccc(F)c2)CC1`, for which the cell count in assay [1] was found to be 725. Besides, the inhibition in assay [1] was 1% (inactive); in assay [3], 7.6% (inactive); in assay [7], 8.19% (inactive); in assay [8], 29.6% (inactive). Moreover, the inhibition of aggregation in assay [2] was -0.2% (inactive). For the same molecule, the nuclei count was determined as 111% in assay [2] and 97.2% in assay [3]. Also, the fluorescence slope in assay [4] was -0.447 (inactive). In addition, in assay [5], the NADPH fluorescence slope was -3.8e-05 (inactive). The slope in assay [6] is 0.00634 (inactive).

Take `Cc1cccc(-c2cc3nc4c(c(N5CCOCC5)n3n2)CCCC4)c1`: the cell count in assay [1] was 621. In addition, the inhibition in assay [1] is -7.5% (inactive); in assay [3], -74.2% (inactive); in assay [7], -9.84% (inactive); in assay [8], 33.5% (inactive). Moreover, in assay [2], the inhibition of aggregation was 1.5% (inactive). Moreover, the nuclei count in assay [2] was 107%; in assay [3] it was 101%. In addition, the fluorescence slope in assay [4] is -0.399 (inactive). Also, the NADPH fluorescence slope in assay [5] is 1e-05 (inactive). The slope in assay [6] was 0.00597 (inactive).

As to `O=C1CC(N2CCN(C3CCc4ccccc4C3)CC2)C(=O)N1c1ccccc1` (centres undefined), the cell count in assay [1] stood at 288. Besides, the inhibition in assay [1] was 4% (inactive); in assay [3], 6.6% (inactive); in assay [7], 17.3% (inactive); in assay [8], 28.1% (inactive). Further, the inhibition of aggregation in assay [2] is 0.8% (inactive). Also, the nuclei count in assay [2] worked out at 88.6%; in assay [3] it was 121%. The fluorescence slope in assay [4] was -0.378 (inactive). The NADPH fluorescence slope in assay [5] was -9.9e-05 (inactive). Also, the slope in assay [6] was 0.00552 (inactive).

Consider `Cc1ccc(Cl)cc1N1CCN(C(=O)C2CCCN(S(=O)(=O)c3cnc[nH]3)C2)CC1` (centres undefined), for which the cell count in assay [1] came out at 563. Besides, the inhibition was 10.1% (inactive) in assay [1], -74.4% (inactive) in assay [3], -6.79% (inactive) in assay [7] and 3.89% (inactive) in assay [8]. Further, the inhibition of aggregation in assay [2] was -1.2% (inactive). The nuclei count in assay [2] was 102%; in assay [3], 126%. The fluorescence slope in assay [4] is -0.532 (inactive). The NADPH fluorescence slope in assay [5] was -2.9e-05 (inactive). In addition, the slope in assay [6] is 0.00714 (inactive).

With `CC1CCCCC1NC(=O)Cn1nnc(-c2ccc(Cl)cc2)n1` (centres undefined), in assay [1], the cell count is 447. Also, the inhibition was 1.9% (inactive) in assay [1], -27.6% (inactive) in assay [3], -4.91% (inactive) in assay [7] and -12% (inactive) in assay [8]. The inhibition of aggregation in assay [2] was -8.6% (inactive). In addition, the nuclei count in assay [2] came to 92.4%; in assay [3] it was 99.4%. The fluorescence slope in assay [4] was -0.578 (inactive). Further, the NADPH fluorescence slope in assay [5] is -2.2e-05 (inactive). In assay [6], the slope was 0.00728 (inactive).

As to `COc1ccc(CC(=O)NCc2nnc(SCC(=O)Nc3nccs3)n2-c2ccccc2)cc1`, in assay [1], the cell count is 640. In addition, the inhibition is 5.8% (inactive) in assay [1], -36.8% (inactive) in assay [3], 12% (inactive) in assay [7] and 33.9% (inactive) in assay [8]. For the same molecule, the inhibition of aggregation in assay [2] was 17.6% (inactive). The nuclei count was determined as 98.3% in assay [2] and 122% in assay [3]. Also, in assay [4], the fluorescence slope was -0.558 (inactive). The NADPH fluorescence slope in assay [5] is -2.9e-05 (inactive). In addition, the slope in assay [6] is 0.00708 (inactive).

On to `O=C(O)c1ccccc1S(=O)(=O)NCC(O)COc1ccc(Br)cc1` (centres undefined), for which the cell count in assay [1] worked out at 435. The inhibition in assay [1] was 3.5% (inactive); in assay [3] it was 31.4% (inactive); in assay [7], 10.6% (inactive); in assay [8] it was 14.4% (inactive). Moreover, the inhibition of aggregation in assay [2] is -17% (inactive). For the same molecule, the figures for the nuclei count in assay [2] and in assay [3] were 106% and 81.4%, respectively. In addition, the fluorescence slope in assay [4] was -0.39 (inactive). Besides, in assay [5], the NADPH fluorescence slope was 2.1e-05 (inactive). In assay [6], the slope is 0.00443 (inactive).

As for `O=C(CSc1nnc(CNC(=O)c2cccs2)o1)Nc1cccc(C(F)(F)F)c1`, the cell count in assay [1] is 262. Besides, the inhibition is 3.8% (inactive) in assay [1], -14.2% (inactive) in assay [3], 6.93% (inactive) in assay [7] and 19.8% (inactive) in assay [8]. The inhibition of aggregation in assay [2] was -12.8% (inactive). In addition, the figures for the nuclei count in assay [2] and in assay [3] were 78.7% and 111%, respectively. In addition, in assay [4], the fluorescence slope was -0.379 (inactive). For the same molecule, the NADPH fluorescence slope in assay [5] was -5.5e-05 (inactive). In addition, the slope in assay [6] was 0.00592 (inactive).

Turning to `CCNC(=O)C1CC(=O)N(Cc2ccc3c(c2)OCO3)C(=Nc2ccc(F)cc2)S1` (centres undefined), the cell count in assay [1] was determined as 705. For the same molecule, the inhibition is -0.8% (inactive) in assay [1], -83.7% (inactive) in assay [3], -2.28% (inactive) in assay [7] and 16% (inactive) in assay [8]. For the same molecule, the inhibition of aggregation in assay [2] is -38.8% (inactive). The values for the nuclei count in assay [2] and in assay [3] were 109% and 98%, respectively. Also, in assay [4], the fluorescence slope is -0.471 (inactive). In addition, in assay [5], the NADPH fluorescence slope is -0.000221 (inactive). In addition, the slope in assay [6] is 0.00631 (inactive).

(Values after PubChem BioAssay.)
